Source: ChEMBL document CHEMBL5308541, “MAIP: An Open-Source Tool to Enrich High-Throughput Screening Output and Identify Novel, Druglike Molecules with Antimalarial Activity” (ACS Med Chem Lett, 2023)
Hit rate of the full screen: of about 4,800 compounds, about 410 (8.5%) showed an effect of 50% or more. This excerpt belongs to a sample that is enriched for strong results.

Each molecule was assayed on Plasmodium falciparum (assay: Confirmatory screen in NF54 pLDH assay, in single point, at 2uM, 72h). Conditions: timepoint 72 hour.
Assay type: functional, Erythrocyte

Row | SMILES | % Inhibition [%]
1 | Cc1ccc2[nH]c(-c3cc4n(n3)CCN(c3ccnc(N)n3)C4)nc2c1C | 97
2 | CC(C)c1ccc(CN2CCC[C@@](O)(CNCCN3CCNCC3)C2=O)cc1 | 29
3 | CCOc1cc(C(=O)NC2CCN(CC3CCCC3)CC2)cc(-c2ccccc2)c1OC | 99
4 | OCCN1CCC(NCCc2cc(Cl)cc(Cl)c2)CC1 | 30
5 | Cc1sc2nc(-c3ccccn3)nc(NCCc3nccn3C)c2c1-c1ccccc1 | 65
6 | CCc1cc(NCCc2nc3cc(F)ccc3[nH]2)nc(-c2ccccn2)n1 | 9
7 | COC(CN(Cc1nc(N)nc(Nc2ccc(C)cc2)n1)Cc1nc(N)nc(Nc2ccc(C)cc2)n1)OC | 94
8 | c1ccc(CCC23CN(Cc4ccccn4)CC2CN(Cc2ccns2)C3)cc1 (stereo not drawn) | 88
9 | CCN1C[C@H](Nc2nc(C)nc3sccc23)[C@@H](OC)C1 | 101
10 | Nc1ccc(-c2cc(OC(F)(F)F)ccc2O)cn1 | 14
11 | Cc1cc(N2CCC(NC3CCCC3Cc3ccc(F)cc3)CC2)nc(N)n1 (stereo not drawn) | 103
12 | C[C@H](Nc1nc(N)c2ccccc2n1)c1cccc(-n2cncn2)c1 | 29
13 | c1ccc2c(CNCCC3CCN(c4ccncc4)CC3)csc2c1 | 95
14 | CC1(N2CCC2)CCC(NC[C@H]2CCN(Cc3ccccc3)C2)CC1 (stereo partly drawn) | 66
15 | Cc1cc(N2CCC(NCCc3c[nH]cn3)CC2)nc(-c2ccccc2)n1 | 11
16 | FC(F)(F)c1ccc(N2CCC[C@H](NC3CCN(Cc4ccco4)CC3)C2)nc1 | 38
17 | Cc1ccccc1CN1CCC(CNc2c3c(nc4ccccc24)CCC3)CC1 | 103
18 | Cc1c(CN2CCC(O)(Cn3ccnc3)CC2)[nH]c2c(Cl)cccc12 | 99
19 | Cc1ccn2cc(-c3ccc(N4CCC(NCc5cccnc5)CC4)cc3)nc2c1 | 102
20 | Cc1ocnc1CNC[C@H](O)c1ccc(Cl)c(Cl)c1 | 97
21 | Cc1ccccc1-c1cccc(CNCCCN2CCC[C@H](O)C2)c1 | 17
22 | Cc1cc(O)c(Cl)cc1-c1ccc2nccc(N)c2c1 | 100
23 | Nc1ccc(Nc2ccc(F)cc2)c2ccncc12 | 70

Row | SMILES | % Inhibition [%]
24 | CCN(Cc1cnn(-c2cccc(Cl)c2)c1)CC1CCN(C2CCN(C)CC2)CC1 | 92
25 | c1ccc(-c2nc3c(c(NCCNc4ncccn4)n2)CCC3)nc1 | 23
26 | c1ccc2c(c1)CN(c1ncnc3[nH]ccc13)CC1(CCOCC1)O2 | -5
27 | Cc1ccc2[nH]cc(-c3cc(N4CCOCC4)nc(N)n3)c2c1 | 55
28 | O[C@H]1CCN(Cc2cccc(NCc3cn4ccnc4s3)c2)C1 | 45
29 | OCC1CCCN1CCCCNC1CC2(CCC2)Oc2ccccc21 (stereo not drawn) | -5
30 | Cc1cnccc1NCCNCc1cnc(N2CCCCC2)nc1 | 62
31 | CN1CCC(Oc2ccc(NC(=O)c3cn4ccnc4s3)cn2)CC1 | 92
32 | CNc1nc(C)cc(N[C@@H]2COc3ccccc3C2)n1 | 89
33 | N#Cc1ccc(N2C[C@H](COCC3CC3)C3(CCN(Cc4cccc(O)c4)CC3)C2)cc1C(F)(F)F | 89
34 | COc1ccc2nc(C)cc(NCc3cccc(NC(=O)c4ccco4)c3)c2c1 | 105
35 | CCn1cc(-c2cccc(C(=O)N[C@@H](C)CN3CCc4ccccc4C3)c2)cn1 | 38
36 | COc1ccc2nc3cc(Cl)ccc3c(O)c2c1 | 39
37 | Cc1nc(-c2ccccn2)nc(NC2CCN(CC(F)F)CC2)c1C | 24
38 | COc1ccc2[nH]cc(-c3ccc(N)nc3)c2c1 | -21
39 | c1cc(CNC2CCN(C[C@H]3CCOC3)CC2)c2cc[nH]c2c1 | -13
40 | COc1cc2nc(-c3ccc(F)c4cccnc34)nc(N)c2cc1OC | 102
41 | CCNc1cc(C)nc(NCCNC(=O)Nc2cc(F)cc(F)c2)n1 | 92
42 | Cc1nc2ccc(CNC3CCN(c4ccc(F)c(F)c4)CC3)cc2[nH]1 | 64
43 | CCc1oc2ccccc2c1CNC[C@H](O)c1ccc(Cl)cc1 | 99
44 | Fc1ccc(N2CCC(N[C@@H]3COC4(CCNCC4)C3)CC2)cc1F | 6
45 | Clc1cccc(N2CC[C@H](CNC3CCN(Cc4ccco4)CC3)C2)c1 | 97
46 | CN(C)C1(CNc2nc(C(F)(F)F)nc3cc(F)ccc23)CCCCCC1 | 57

Row | SMILES | % Inhibition [%]
47 | Cc1cc(F)ccc1N1CCC(NCCCNc2cccnc2)CC1 | -2
48 | O=C(NCC1CC1)c1cc2c(OCc3ccc(Cl)cc3)cccc2[nH]1 | 53
49 | c1ccc2c(Nc3ccc4[nH]cnc4c3)c3ccccc3nc2c1 | 102
50 | CN1CCC[C@H](CN2CCN(Cc3cc4n(n3)CCCNC4)CC2)C1 | -7
51 | Cc1ccc(-c2cccc3c(C(=O)NCCCN4CCC(N5CCCCC5)CC4)cc(C)nc23)cc1 | 103
52 | Fc1ccc(-n2cc(CNCCC3CCN(c4ccncc4)CC3)cn2)cc1 | 102
53 | COc1ccnc(NCCCc2nc(-c3ccncc3)cs2)n1 | 64
54 | CCOc1ccc2nc(CN(CC)CC3CCN(C4CCN(C)CC4)CC3)ccc2c1 | 99
55 | COCCNc1nc(N[C@@H](C)c2ccccc2)c2ccccc2n1 | 92
56 | CCN1CCC[C@H](Nc2cccc(-n3ccnc3)n2)C1 | 32
57 | Cc1ccc2nc(CCCNC3CCN(c4cc(C)nc(N)n4)CC3)oc2c1 | 59
58 | Cc1cc(O)c(Cl)cc1-c1cccc2c(N)ccnc12 | 94
59 | Cc1ccccc1-c1cccc(N2CCC(NCC3CCNCC3)CC2)c1 | 100
60 | NCCCCc1c(-c2cccnc2)[nH]c2c(Cl)cc(Cl)cc12 | 75
61 | CNc1nc(C)c(-c2ccnc(Nc3cccc(S(C)(=O)=O)c3)n2)s1 | 45
62 | COCCCN1CCC(Nc2ncnc3cc(C)c(C)cc23)CC1 | 94
63 | N[C@H]1CC[C@@H](NC2CCN(c3ccc(F)c(F)c3)CC2)CC1 | 35
64 | Nc1cc(N2CCC(c3nc4cc(F)ccc4[nH]3)CC2)nc(N2CCOCC2)n1 | 42
65 | O=C1C2CCCCC2C(c2c(-c3ccccc3)[nH]c3ccccc23)N1Cc1ccccc1 (stereo not drawn) | 33
66 | CC(C)(C)n1ncc2c(NCc3ccc4cccnc4c3O)ncnc21 | 37
67 | COc1ccc2cc(-c3cc(N)ccn3)[nH]c2c1 | 89
68 | Cc1ccc(-c2cc(C(=O)NC3CCN(C4CCN(C)CC4)CC3)n[nH]2)cc1C | 102
69 | CNc1nc(N2CCN(CC(=O)NC3CCCCC3)CC2)nc2ccccc12 | 26

Row | SMILES | % Inhibition [%]
70 | CCOc1ccc2nc(N3CCC(N4CCC([C@H](O)c5cccnc5)CC4)CC3)nc(C)c2c1 | 8
71 | O=C(NCCNc1ccnc2ccncc12)c1ccc(C(F)(F)F)cc1 | 43
72 | CN([C@@H](c1ccccc1)c1ccccc1Br)S(=O)(=O)c1c[nH]c2ncccc12 | 67
73 | Nc1ccnc2ccc(-c3ccc(C(=O)NCC4CCOCC4)cc3)cc12 | 102
74 | Cc1ccc2nc(-c3cccc(NC(=O)c4ccc(OC(F)(F)F)c(Cl)c4)c3)[nH]c2n1 | 74
75 | Oc1cccc2c1CCC[C@@H]2NCc1ccc2occc2c1 | 55
76 | Cc1cc(N2CCC(Nc3ccnc4ccncc34)CC2)nc(C)n1 | 7
77 | CN(Cc1cn(CC(N)=O)c2ccccc12)CC1CCN(CCc2ccc(F)cc2)CC1 | 41
78 | O=C(Nc1cnc2c(c1)COCC2)c1cc2c(OC(F)(F)F)cccc2[nH]1 | 102
79 | CCN1CCN([C@H]2CCN(c3ccnc4ccncc34)C2)CC1 | 98
80 | CN(C[C@H](O)COc1ccccc1CN1CCC(c2ccncc2)CC1)C1CCCCC1 | 84
81 | CNc1nc(N[C@H]2CCCN(Cc3ccc(Cl)cc3)C2)nc2c1CCC2 | 100
82 | Cc1cccc(Nc2ccnc(Nc3ccc(N4CCN(C)CC4)cc3)n2)c1 | 99
83 | CCNc1nc(C)cc(Nc2ccc(NC(=O)Nc3ccc(F)cc3F)cc2)n1 | 99
84 | Cc1cc(N2CCC(N(C)Cc3cc(-c4ccccc4)n[nH]3)CC2)nc(N)n1 | 52
85 | COc1ccc(-c2cc(-c3ccccc3O)n([C@@H]3C(=O)Nc4ccc(Br)cc43)n2)cc1 | 46
86 | CN(c1ccccc1)c1ccc(CN2CCN([C@H]3CCNC3)CC2)cc1 | 0
87 | CCN1CCN(c2ccc(CNCc3cccc(O)c3)cc2F)CC1 | 85
88 | Brc1cccc(NCCNC2CCN(Cc3cccnc3)CC2)c1 | 41
89 | O=C(NC1CCN(CCOc2ccc(Cl)cc2)CC1)c1c[nH]c2ccncc2c1=O | 100
90 | Cc1cc(N2CCC(NCCCN3CCCc4ccccc43)CC2)nc(N)n1 | 88
91 | Cc1cc(NC[C@H](O)COc2ccc(F)cc2)nc2ccccc12 | 81
92 | Cc1nc2ccc(Oc3ccccc3)cc2c(O)c1CN(C)C1CCN(C)CC1 | 28

Row | SMILES | % Inhibition [%]
93 | CC(CNc1nc(NCC(C)N2CCOCC2)c2cc(Cl)ccc2n1)N1CCOCC1 (stereo not drawn) | 102
94 | Nc1nc(NCC2CCN(CCc3ccccc3)CC2)cc([C@H]2C[C@@H](N)C2)n1 | 26
95 | CN1CCC(N(Cc2ccccc2)C(=O)c2cc3cnccc3[nH]2)CC1 | 58
96 | c1cncc(-c2ccc(CNC3CCN(Cc4cccs4)CC3)cc2)c1 | 86
97 | CN(C[C@H](O)COc1cccc(CNCCCOc2cccnc2)c1)C1CCCCC1 | 44
98 | Cc1ccc2[nH]c(CNC[C@@H](CO)C3CCC3)cc2c1C | 80
99 | c1ccc(-c2ccnc(C3CCN(CC45CNCC4C5)CC3)n2)cc1 (stereo not drawn) | 96
100 | Cc1cnccc1NCCNCc1ccc(OC(C)C)c(Cl)c1 | 84
101 | CCCN1CCC(Nc2cc(C)nc3ccccc23)CC1 | 89
102 | CN(CCCc1cc(-c2ccc(F)cc2)n[nH]1)CC1CCNCC1 | 17
103 | Fc1cccc(Cl)c1CN1CCC(NC[C@H]2CCCOC2)CC1 | 21
104 | Cc1noc(-c2ccnc(NC[C@@H](c3ccccn3)N3CCOCC3)c2)n1 | 100
105 | Nc1ccnc(-c2cccc3[nH]ccc23)c1 | 0
106 | CC(C)c1ccc(-c2nc(CN3CCCCC3)cc(CN3CCCCC3)c2O)cc1 | 92
107 | Cc1ccc2nc(NC[C@H]3CCN(C4CC4)C3)cc(C)c2c1 | 100
108 | N#Cc1cccc(Cl)c1N1CCC(N2CCCC2)CC1 | 38
109 | CN1CCN(CCCCNC2CC3CCC(C2)N3Cc2ccccc2)CC1 (stereo not drawn) | 41
110 | CCN(Cc1[nH]c2ccc(Cl)cc2c1C)CC1CCN(C2CCN(C)CC2)CC1 | 102
111 | COc1ccc2c(C)cc(NCCCN3CCC[C@H](C(N)=O)C3)nc2c1 | 100
112 | COc1cc2nc(NCC3(N4CCN(C)CC4)CCCC3)cc(C)c2cc1OC | 103
113 | C[C@@H](CNC1CCN(C2CCN(C)CC2)CC1)c1cccc(Cl)c1 | 103
